Values joined by “and” are separate entries in the source; they are usually repeats but may differ in a detail not shown here. Identical values can stand only once. Inconclusive results are not listed. Active and inactive are the calls of the source. Unless noted, calls follow the shape of the dose curve; as a rule, active = well fitted curve in the direction sought with a large enough effect; inconclusive = small, poorly fitted or top-dose-only effect, or another doubt; inactive = no such curve, though single readings can be large; an effect the other way counts as inactive or inconclusive.
Key:
[1] = Cell Viability - BJ (AID 421; calls by dose curve;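 also: potency is read from the fitted curve at half-maximal effect; cells exposed to compound for 40 hours at 37 °C before readout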); settings: BJ fibroblast viability, qHTS
Procedure, shortened: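 Luminescent ATP signal (CellTiter-Glo, 20 min at room temperature) served as the read-out of viable BJ cells after 40 hours of compound treatment. Responses were scaled between DMSO and 100 uM tamoxifen, and AC50 values were obtained by Hill modeling.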

[2] = Cell Viability - HepG2 (AID 433; calls by dose curve;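 also: potency is read from the fitted curve at half-maximal effect; potency for ATP loss meaning cytotoxicity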); settings: qHTS
Procedure, shortened: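 HepG2 hepatocellular carcinoma cells (1500/well) were treated with compounds for 40 h at 37 °C in complete medium; intracellular ATP was read by CellTiter-Glo luminescence. Data were normalized to DMSO and 100 uM tamoxifen, and AC50 came from Hill fits.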

[3] = Cell Viability - MRC5 (AID 434; calls by dose curve;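 also: potency is read from the fitted curve at half-maximal effect; cells exposed to compound for 40 hours at 37 °C; potency reflects cytotoxicity seen as loss of intracellular ATP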); settings: MRC5 lung fibroblast viability, qHTS
Procedure, shortened: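 Decrease in intracellular ATP, quantified by luciferase light output, reflects compound toxicity toward MRC5 cells exposed for 40 hr in complete culture medium. Concentration-response curves, scaled between DMSO and 100 uM tamoxifen, gave AC50 values.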

[4] = Cell Viability - N2a (AID 540); settings: N2a mouse neuroblastoma cell viability; at 92.2 µM (top of the series);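 also: plate controls were DMSO alone for no effect and tamoxifen control for full effect; nearly all actives have a fitted effect of over 45% in size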
Procedure, shortened: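 CellTiter-Glo ATP luminescence, read 20 min after reagent at room temperature, reported viability following 40 h compound treatment at 37 °C. N2a mouse neuroblastoma cells seeded 1500/well; Hill equation gave AC50.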

[5] = Cell Viability - HUV-EC-C (AID 542); settings: HUV-EC-C endothelial cell viability, qHTS; series mostly up to 92.2 µM; also: % is scaled to controls: 0 for no effect and ±100 for the full control effect; nearly all actives have a fitted effect of over 35% in size
Procedure, shortened: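 CellTiter-Glo luminescence measured ATP loss in HUV-EC-C cells (1000/well) after 40 hr compound exposure at 37 °C, in complete culture medium. Concentration-response data were Hill-fitted to give AC50.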

[6] = Cell Viability - SH-SY5Y (AID 544); settings: SH-SY5Y neuroblastoma cell viability; viability change, negative = cytotoxic: at 92.2 µM (top of the series); also: nearly all actives have a fitted effect of over 55% in size
Procedure, shortened: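 Cytotoxicity measured via ATP-dependent luciferase luminescence (CellTiter-Glo) following 40 h, 37 °C exposure of 1500 SH-SY5Y cells per well. Concentration-response data were fitted with the standard Hill equation to give AC50.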

[7] = Cell Viability - Renal Proximal Tubule (AID 545); settings: renal proximal tubule cells viability; at 91.7 µM (top of the series), primary cells of rat origin unless noted; also: nearly all actives have a fitted effect of over 40% in size
Procedure, shortened: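 Primary rat renal proximal tubule cells (1000/well) were treated with compounds for 40 hr at 37 °C in complete medium. Intracellular ATP was measured by CellTiter-Glo luminescence, and AC50 values came from Hill-equation fits of concentration-response data.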

[8] = Cellular Toxicity (caspase-3) Jurkat (AID 655); settings: Jurkat caspase-3 activation, luminescence, DMSO = 0%, tamoxifen = 100%; at 92.2 µM (top of the series);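 also: cells exposed to compound for 16 h at 37 °C before reading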
Procedure, shortened: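 Jurkat cells (5000/well) in complete medium were treated with compounds for 16 hr at 37 °C, then Caspase-Glo 3/7 luminescence was read after 20 min at room temperature. Data normalized to DMSO (basal) and 100 uM tamoxifen (100%); AC50 from Hill fit.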

[9] = Cellular Toxicity (caspase-3) HUV-EC-C (AID 656); settings: HUV-EC-C cells, caspase-3 activation (apoptosis), vehicle = 0, 100 µM tamoxifen = 100%; series mostly up to 92.2 µM
Procedure, shortened: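 HUV-EC-C endothelial cells, 1000/well, were pre-incubated 5 hr at 37°C, then exposed to compounds for 16 hr at 37°C. Caspase-Glo 3/7 luminescence was read after 20 min at room temperature. AC50 came from Hill fits, normalized to DMSO and 100 uM tamoxifen.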

[10] = Cellular Toxicity (caspase-3) SHSY5Y (AID 657); settings: SH-SY5Y caspase-3 activation, DMSO zero, 10 µM staurosporine = 100%; series mostly up to 91.7 µM
Procedure, shortened: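 SH-SY5Y human neuroblastoma cells (1500/well) were treated with compounds for 16 h at 37 °C, then Caspase-Glo 3/7 luminescence was read after 1 h at room temperature. Data normalized to DMSO and 10 uM staurosporine; AC50 from Hill fits.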

[11] = Cellular Toxicity (caspase-3) BJ (AID 658); settings: BJ fibroblasts, luminescence, normalized: DMSO 0%, staurosporine 100%; series mostly up to 91.7 µM
Procedure, shortened: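 Plated BJ cells (1000/well) rested 5 hr, received compound for 16 hr at 37 °C, then Caspase-Glo 3/7 reagent for 1 hr at room temperature before luminescence reading.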

[12] = Cellular Toxicity (caspase-3) MRC-5 (AID 659); settings: MRC-5 cells, luminescence, normalized: DMSO 0%, 10 µM staurosporine 100%; series mostly up to 91.7 µM
Procedure, shortened: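 Apoptosis readout in MRC-5 cells: luciferase light generated after caspase 3/7 cleaves a peptide-aminoluciferin substrate, measured post 16 hr compound incubation at 37 °C.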

[13] = Cellular Toxicity (caspase-3) SK-N-SH (AID 661); settings: SK-N-SH caspase-3 activation, qHTS, DMSO as zero, staurosporine as full; series mostly up to 91.7 µM
Procedure, shortened: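 Caspase 3/7 activation was read by luminogenic substrate cleavage after 16 hour treatment of SK-N-SH cells. Signal was scaled between DMSO and 10 uM staurosporine, and concentration-response data were fitted with the Hill equation for AC50.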

[14] = Cellular Toxicity (caspase-3) H-4-II-E (AID 663); settings: H-4-II-E rat hepatoma, scaled: DMSO 0%, 100 µM tamoxifen 100%; series mostly up to 92.2 µM;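 also: cells exposed to compound for 16 hr before readout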
Procedure, shortened: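 Caspase 3/7 activation measured in H-4-II-E cells in complete culture medium after 16 hr treatment at 37 °C, using luciferase-coupled substrate readout; AC50 values come from Hill-equation fits of normalized concentration-response data.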

[15] = Cellular Toxicity (caspase-3) Renal Proximal Tubule (AID 667); settings: renal proximal tubule cells; at 91.7 µM (top of the series), primary cells freshly taken from rat, solvent-only wells 0%, staurosporine 100% unless noted;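 also: cells exposed to compound for 16 hours at 37 °C before detection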
Procedure, shortened: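 Primary rat proximal tubule cells, 1000/well, 5 h plating at 37 °C, then compound 16 h at 37 °C. Caspase-Glo 3/7 reagent, 1 h RT, luminescence. Normalized to DMSO (basal) and 10 uM staurosporine (100%); Hill-fit AC50.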

[16] = qHTS Assay for Identification of Small Molecule Inducers of Hypoxia Response (AID 2120; active = well fitted curve in the direction sought with a large enough effect in the signal ratio, with a control signal flat, not every such curve was filed as active; the % refers to the signal ratio; also: 0% is about no effect); settings: hypoxia response reporter cells, beta-lactamase ratio readout; series mostly up to 104 µM
Procedure, shortened: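 Reporter induction read as the CCF4 blue/green (460nm/530nm) emission ratio after 2.5 h dye loading at room temperature. ME-180 HRE-beta-lactamase cells received titrated compounds for 17 h at 37 degrees Celsius; AC50 values derived.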

[17] = qHTS assay for small molecule agonists of the antioxidant response element (ARE) signaling pathway measured by Nrf2-dependant transcriptional activity - cell viability counter screen (AID 720653; active = well fitted curve in the direction sought with a large enough effect in the repeat runs; an effect the other way counts as inactive or inconclusive; also: % is scaled to controls: 0 for no effect and ±100 for the full control effect); settings: ARE-bla HepG2 viability, CellTiter-Glo ATP luminescence, 16 h; active compounds read low
Procedure, shortened: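 ARE-bla HepG2 cells (2,000/well) rested 5 hrs at 37C/5% CO2, then exposed to compounds in DMSO for 16 hrs. Viability was read in the same wells as intracellular ATP by luminescence, 30 min at room temperature after reagent addition.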

[18] = qHTS assay for cell viability of HEK293 cells (AID 743288); settings: ATP luminescence (CellTiter-Glo), 18 h; max response: active compounds read low; also: % is scaled to controls: 0 for no effect and ±100 for the full control effect; nearly all actives have a fitted effect of over 50% in size
Procedure, shortened: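 After 18 h compound exposure at 37 C, parental HEK293 cells (2,000/well) are lysed with CellTiter-Glo and luminescence is read following 30 min at room temperature.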

[19] = qHTS assay for cell viability of the p53RE-bla HCT-116 cell line (AID 743292); settings: p53RE-bla HCT-116 viability, ATP luminescence, 16 h; series mostly up to 95 µM; also: % is scaled to controls: 0 for no effect and ±100 for the full control effect; nearly all actives have a fitted effect of over 55% in size
Procedure, shortened: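 CellSensor p53RE-bla HCT-116 cells, 4,000/well, preincubated 5 h at 37 C, then exposed to compounds in DMSO for 16 h at 37 C. Viability read as CellTiter-Glo luminescence (intracellular ATP) after 30 min at room temperature.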

O=C(Cl)/C=C/C(=O)Cl
inactive: Potency [1] > 92 µM | Potency [2] > 92 µM | Potency [3] > 92 µM | activity change, negative = cytotoxicity [4] 3.07% | Potency [5] | Potency [6] | activity change, negative = cytotoxicity [7] 2.59% | caspase-3 activation [8] 0.334% | outcome [9] | outcome [10] | outcome [11] | outcome [12] | outcome [13] | outcome [14] | caspase-3 activation [15] -3.63% | outcome [16] | max response [17] 3.07% | max response [18] 1.49% | Potency [19]

O=C(Cl)C(Cl)(Cl)Cl
inactive: Potency [1] > 92 µM | Potency [2] > 92 µM | Potency [3] > 92 µM | activity change, negative = cytotoxicity [4] 4.93% | Potency [5] | Potency [6] | activity change, negative = cytotoxicity [7] 0.33% | caspase-3 activation [8] 3.49% | outcome [9] | outcome [10] | outcome [11] | outcome [12] | outcome [13] | outcome [14] | caspase-3 activation [15] -1.87% | outcome [16] | max response [17] -1.42% | max response [18] -17% | Potency [19]

C=C(C)C#N
inactive: Potency [1] > 92 µM | Potency [2] > 92 µM | Potency [3] > 92 µM | activity change, negative = cytotoxicity [4] 1.28% | Potency [5] | Potency [6] | activity change, negative = cytotoxicity [7] 0.281% | caspase-3 activation [8] 1.57% | outcome [9] | outcome [10] | outcome [11] | outcome [12] | outcome [13] | outcome [14] | caspase-3 activation [15] 7.27% | outcome [16] | max response [17] -12.2% and -0.888% | max response [18] -2.82% and -11% | Potency [19]

ClC(Cl)=C(Cl)Cl
inactive: Potency [1] > 92 µM | Potency [2] > 92 µM | Potency [3] > 92 µM | activity change, negative = cytotoxicity [4] -8.38% and -0.61% | Potency [5] | Potency [6] | activity change, negative = cytotoxicity [7] -15.6% and -5.24% | caspase-3 activation [8] -0.349% and -0.592% | outcome [9] | outcome [10] | outcome [11] | outcome [12] | outcome [13] | outcome [14] | caspase-3 activation [15] 1.99% and -8.12% | outcome [16] | max response [17] 5.48% and 2.15% | max response [18] 2.96% and -9.63% | Potency [19]

CC(=O)[O-].CC(=O)[O-].O.O.O.[Pb+2]
inactive: Potency [1] > 92 µM | Potency [2] > 92 µM | Potency [3] > 92 µM | activity change, negative = cytotoxicity [4] 13.3% and 9.03% | Potency [5] | Potency [6] | activity change, negative = cytotoxicity [7] -5.61% and -0.959% | caspase-3 activation [8] 1.15% and 0.852% | outcome [9] | outcome [10] | outcome [11] | outcome [12] | outcome [13] | outcome [14] | caspase-3 activation [15] -9.48% and -1.66% | outcome [16] | max response [17] -9.67% and 5.41% | max response [18] -11.3% and -5.22% | Potency [19]

BrCCBr
inactive: Potency [1] > 92 µM | Potency [2] > 92 µM | Potency [3] > 92 µM | activity change, negative = cytotoxicity [4] -0.148% | Potency [5] | Potency [6] | activity change, negative = cytotoxicity [7] -6.16% | caspase-3 activation [8] -0.244% | outcome [9] | outcome [10] | outcome [11] | outcome [12] | outcome [13] | outcome [14] | caspase-3 activation [15] -15.1% | outcome [16] | max response [17] 2.36% and -0.33% | max response [18] 2.15% and 1.92% | Potency [19]
